Experimental findings from PubChem BioAssay (EPA / NIEHS) are described below.

The structures appear in SMILES notation. “And” between values parts separate entries of the source, which are not always exact repeats. Equal entries are not always repeated. Some compounds were tested as several samples or in several runs, with calls that do not always agree. The source made the active and inactive calls. How the source made its calls: active means hit-call score of the fitted dose curve at least 0.9, where 1 is the maximum; inactive means score below 0.9.

Read-out in this experiment: Interleukin-10 (IL10), IL10 (gene 3586)
Put plainly: BSK_IMphg_IL10: BioMAP Diversity Plus: IMphg Assay for Interleukin-10 (IL10) Biomarker Activity (AID 2284294). As to conditions: primary human endothelial cells with macrophages. Here is the method:
BSK_IMphg is a cell-based, multiplexed-readout assay that uses venular endothelial cells and macrophages, a human vascular primary cell, with measurements taken at 24 hours after chemical dosing in a microplate: 96-well plate.BSK_IMphg_IL10 is an assay component measured in the BSK_IMphg assay. It measures IL-10 antibody related to regulation of gene expression using ELISA technology.Data from the assay component BSK_IMphg_IL10 was analyzed at the endpoint, BSK_IMphg_IL10, in the positive analysis fitting direction relative to DMSO as the negative control and baseline of activity. Using a type of binding reporter, gain or loss-of-signal activity can be used to understand protein changes. To generalize the intended target to other relatable targets, this assay endpoint is annotated to the 'cytokine' intended target family, where the subfamily is 'interleukins'.
The levels of cell surface (or secreted, indicated by the prefix "s") biomarker endpoints were measured by ELISA. Overt cytotoxicity to cells in confluent adherent cultures (all systems other than the BT system) was assessed by measuring total protein levels using sulforhodamine B (SRB) staining in parallel cultures at the time of biomarker measurements, indicated as SRB endpoints. For proliferation assays for adherent cell types, individual cell types are cultured at sub-confluence and relative cell numbers quantified by SRB staining at time points optimized for each system (48 h: 3C and CASM3C systems; 72 h: BT and HDF3CGF systems; 96 h: SAg system). SRB was performed by staining cells with 0.1% SRB after fixation with 10% TCA and reading wells at 560 nm.Viability and proliferation of PBMC (T cells) was quantified by Alamar Blue reduction for the SAg and BT systems. For PBMC viability (referred to as PBMC Cytotoxicity within the assay endpoint names), cells were plated (75,000/well in a 96-well plate) and then chemical samples added for 1 h before addition of activators, SEB and TSST-1 (20 ng/mL final concentration each). Cells were incubated for 90 h. Then, Alamar Blue (20 uL/well) (Invitrogen, Cat DAL1100) was added for 6 h, and the plates were read with a fluorescence microplate reader at 546/580 nm (excitation/emission). For PBMC proliferation, cells were plated and activated as above but incubated for only 16 h prior to addition of Alamar Blue. Plates were read after 6 h.
As to `OCCCC(F)(F)C(F)(F)C(F)(F)C(F)(F)C(F)(F)C(F)(F)C(F)(F)F`, the outcome was inactive and the AC50 (as a rule, the concentration giving half of the maximal activity seen) is 54.9 µM (active).
On to `OCC(F)(F)C(F)(F)C(F)(F)C(F)(F)C(F)(F)C(F)(F)F`, for which the result was inactive.
On the same count and under the same terms, the value for `OCC(F)(F)C(F)(F)C(F)(F)C(F)F` was “inactive”; that for `FC(F)(F)C(F)(F)C(F)(F)C(F)(F)C(F)(F)C(F)(F)C(F)(F)C(F)(F)CCS` was “inactive”.
For the compound `O=C(O)C=C(C(F)(F)F)C(F)(F)F`, the concentration at half-maximal activity (AC50) was 12.8 µM (active) and 11.3 µM (active).
With `C=CC(F)(F)C(F)(F)C(F)(F)C(F)(F)C(F)(F)C(F)(F)C(F)(F)C(F)(F)C=C`, the outcome was inactive.
In the case of `O=S(=O)(O)C(F)(F)C(F)(F)C(F)(F)C(F)(F)C(F)(F)C(F)(F)C(F)(F)F`, the AC50 is 13.3 µM (active) and the outcome was inactive.
With `O=C(O)C(F)(F)C(F)(F)C(F)(F)F`, the result was inactive.
Regarding `O=C(Cl)C(F)(F)C(F)(F)C(F)(F)C(F)(F)C(F)(F)C(F)(F)C(F)(F)C(F)(F)F`, the outcome was inactive; the AC50 was 51.8 µM (active) and 44.2 µM (active).
Regarding `CCCCCCCCC(F)(F)C(F)(F)C(F)(F)C(F)(F)C(F)(F)C(F)(F)F`, the outcome was inactive.
Still for that read-out and setting: for `FC(F)(F)C(F)(F)C(F)(F)C(F)(F)C(F)(F)CCI` the value was “inactive”.
Consider `C=C(C)C(=O)OCC(F)(F)C(F)(F)C(F)(F)C(F)(F)C(F)(F)C(F)(F)C(F)(F)F`, for which the half-maximal activity concentration (AC50) was 3.33 µM (active) and the outcome was inactive.
On to `O=C(O)C(F)(F)C(F)(F)C(F)(F)C(F)(F)C(F)(F)C(F)(F)C(F)(F)C(F)(F)Cl`, for which the half-maximal activity concentration (AC50) is 45.8 µM (active) and 45.3 µM (active).
For the compound `O=C(O)C(F)(F)C(F)(F)C(F)(F)C(F)(F)C(F)(F)C(F)(F)C(F)(F)C(F)(F)C(F)(F)C(F)(F)C(F)(F)C(F)(F)C(F)(F)F`, the result was inactive.
Still for that read-out and setting: for `O=C(O)C(F)(F)C(F)(F)C(F)F` the value was “inactive”.
Take `FC(F)(F)C(F)(F)C(F)(F)C(F)(F)C(F)(F)C(F)(F)C(F)(F)Br`: the result was inactive.
Still for that read-out and setting: the value for `FC1CC(F)(F)C(F)(F)C1(F)F` (stereo not given) was “inactive”.
On the same count and under the same terms, the value for `O=C(CC(=O)C(F)(F)C(F)(F)F)C(F)(F)F` was “inactive”; that for `CCO[Si](CCC(F)(F)C(F)(F)C(F)(F)C(F)(F)C(F)(F)C(F)(F)F)(OCC)OCC` was “inactive”.
As to `FC(F)(F)C(F)(F)CNCC(F)(F)C(F)(F)F`, the outcome was inactive.
For the compound `COC(=O)CCC(F)(F)C(F)(F)C(F)(F)C(F)(F)F`, the result was inactive and the concentration at half-maximal activity (AC50) was 7.74 µM (active).
For `O=C(O)C(F)(OC(F)(F)C(F)(OC(F)(F)C(F)(OC(F)(F)C(F)(F)C(F)(F)F)C(F)(F)F)C(F)(F)F)C(F)(F)F` (stereo not given), the result was inactive.
The same measure, in the same setting: the value for `O=C(O)C(F)(F)C(F)(F)F` was “inactive”; that for `FC(F)(F)C(F)(F)C(F)(F)C(F)(F)C(F)(F)C(F)(F)C(F)(F)I` was “inactive”.
On to `FC(F)(F)C(F)(F)C(F)(F)C(F)(F)C(F)(F)C(F)(F)CCS`, for which the result was inactive and the AC50 is 2.49 µM (active).
Turning to `FC(F)(Br)C(F)(F)C(F)(F)C(F)(F)C(F)(F)C(F)(F)Br`, the outcome was inactive.
On the same count and under the same terms, the value for `O=C(O)C(F)(OC(F)(F)C(F)(OC(F)(F)C(F)(F)C(F)(F)F)C(F)(F)F)C(F)(F)F` (stereo not given) was “inactive”.
`FC(F)(F)C(F)(F)C(F)(F)C(F)(F)CCI`: the result was inactive.
For `O=C(O)C(F)(F)C(F)(F)OC(F)(F)F`, the outcome was inactive.
For the compound `FC(F)(F)C(F)(F)C(F)(F)N(C(F)(F)C(F)(F)C(F)(F)F)C(F)(F)C(F)(F)C(F)(F)F`, the outcome was inactive.
Still for that read-out and setting: the value for `NC(=O)C(F)(F)C(F)(F)C(F)(F)C(F)(F)F` was “inactive”; that for `FC(F)(F)C(F)(F)C(F)(F)CI` was “inactive”.
With `FC(F)(I)C(F)(F)C(F)(F)C(F)(F)I`, the AC50 is 30 µM (active) and the result was inactive.
